In PubChem BioAssay AID652251 (National Center for Advancing Translational Sciences (NCATS), 2013):
The source made the active and inactive calls.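 The calls were made as follows: active = lowers cyclin D1 in cells by half at 5 µM or less; inconclusive = half-effect dose above 5 µM but under 10 µM; inactive = half-effect dose of 10 µM or more.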

Test: qHTS for Inhibitors of Ubiquitin-specific Protease USP2a Using CHOP2 as the Reporter: Cyclin D1 Western Blot
Settings: HCT116 cyclin D1 western blot
Text: Homeostasis of cellular proteins is maintained through a combination of synthesis and degradation. The pathway that accounts for the majority of protein degradation is the ubiquitin-proteasomal pathway. Ubiquitin (Ub) is highly conserved in all cells and the generation of a multi-Ub chain typically targets proteins for degradation by the proteasome. However, ubiquitination is highly reversible and dynamic. Deubiquitination, the reverse process, is catalyzed through the action of enzymes referred to as isopeptidases or deubiquitinating enzymes (DUBs). This group of enzymes is collectively responsible for maintaining adequate pools of free ubiquitin and regulating the ubiquitination status of cellular proteins. The class of DUBs referred to as the ubiquitin-specific proteases (USP) family functions endoproteolytically to cleave Ub chains from a wide range of protein substrates. USP2a deubiquitinates fatty acid synthase (FASN) which has recently been identified as an emerging oncology target. […] To further visualize and quantitate the effect of compounds on cell proliferation, a colony forming or clonogenic assay was performed in 6-well plates using HCT116 cells. […] The colonies were visualized on the Typhoon imager (GE) using Cy5 detection, and quantitated with the associated software. […]
. […] Protein levels were quantified using ImageJ.

Compound | Potency
Cc1ccc(S(=O)(=O)Nc2cc(C(F)(F)F)ccc2C(=O)Nc2nc(-c3ccccc3)cs2)cc1 | 970 nM (active)
